# Results from PubChem BioAssay (EPA / NIEHS).
# Activity calls are given as the source filed them. The calls were made as follows: active = hit-call score of the fitted dose curve at least 0.9, where 1 is the maximum; inactive = score below 0.9.
# Assay: ATG_TA_CIS: Attagene CIS-FACTORIAL HepG2 Assay for human TA Basal Promoter (AID 2282964)
# Conditions: HepG2 Attagene CIS-factorial TA basal promoter reporter; actives raise or lower the signal
# Protocol: ATG_CIS is a cell-based, multiplexed-readout assay that uses HepG2, a human liver cell line, with measurements taken at 24 hours after chemical dosing in a 24-well plate.ATG_TA_CIS is one of 52 assay component(s) measured or calculated from the ATG_CIS assay. It is designed to make measurements of mRNA induction, a form of inducible reporter, as detected with fluorescence intensity signals by Reverse transcription polymerase chain reaction (RT-PCR) and Capillary electrophoresis technology.Data from the assay component ATG_TA_CIS was analyzed into 1 assay endpoint. This assay endpoint, ATG_TA_CIS, was analyzed with bidirectional fitting relative to DMSO as the negative control and baseline of activity. Using a type of inducible reporter, measures of mRNA for gain or loss-of-signal activity can be used to understand the background control at the transcription factor-level as they relate to the gene . Furthermore, this assay endpoint can be referred to as a secondary readout, because this assay has produced multiple assay endpoints where this one serves a background control function. To generalize the intended target to other relatable targets, this assay endpoint is annotated to the background measurement intended target family, where the subfamily is internal marker.
# Human liver HepG2 cells are transiently transfected with multiple reporter transcription units (MRTUs) in 6-well plates using FuGene 6 reagent (Roche; 3 ml FuGene/1 mg DNA). The MRTU constructs are regulated by a cis-regulating element (promoter). […] A major difference between the CIS and TRANS system is that in CIS activities of endogenous TFs are measured, whereas the TRANS assay evaluates changes in activities of exogenous, chimeric NR-Gal4 proteins. […] At the end of 24 hour incubation, total RNA was isolated using TriZol reagent (Invitrogen). The isolated RNA is then reverse-transcribed using oligo(dT) primer and Mo-MLV reverse transcriptase (Invitrogen) with DNAse I (Ambion) treatment for 30 min. The one-tenth of the produced cDNA was amplified by PCR using Taq DNA polymerase (Invitrogen) and two reporter sequence-specific primers. The PCR products were fluorescently labeled by primer extension with 6-arboxyfluorescein (6-FAM) 5'-labeled reporter sequence-specific primer (2 min at 95 C, 20 s at 68 C and 10 min at 72 C) and these products were digested with 5U of HpaI (New England Biolabs) for 2h at 37 C. The fragments were purified using Qiaquick PCR columns (Qiagen), analyzed on an ABI 3130xL genetic analyzer (Applied Biosystems) with peak positions identified by using a set of X-rhodamine (ROX)-labeled MapMarker1000 molecular weight standards (BioVentures). The raw capillary electrophoresis data was processed using Attagraph software (Attagene).
row,SMILES,outcome
1,CCCCCCCCCc1ccc(OCCO)cc1,inactive
2,NS(=O)(=O)C(F)(F)C(F)(F)C(F)(F)C(F)(F)C(F)(F)C(F)(F)F,inactive
3,O=C1OC(=O)c2ccc3c4c(ccc1c24)C(=O)OC3=O,inactive
4,CCN(CC)c1ccc2c(c1)Oc1cc(N(CC)CC)ccc1C21OC(=O)c2ccccc21,inactive
5,O=C(Cl)c1ccc(Cl)cc1Cl,inactive
6,O=C1c2c(O)ccc(Nc3ccc(CCO)cc3)c2C(=O)c2c([N+](=O)[O-])ccc(O)c21,inactive
7,CC(O)C#CC(C)O (stereo not given),inactive
8,C=CC(=O)OCCC(F)(F)C(F)(F)C(F)(F)C(F)(F)F,inactive
9,Cc1cnccn1,inactive
10,CCC(C)CO (stereo not given),inactive
11,FC(F)(F)C(F)(F)C(F)(F)CC1CO1 (stereo not given),inactive
12,OCCCc1cccnc1,inactive
13,Oc1ccc(C2(c3ccc(O)c(C4CCCCC4)c3)CCCCC2)cc1C1CCCCC1,inactive
14,NC(=O)C(F)(F)C(F)(F)C(F)(F)C(F)F,inactive
15,O=C(c1ccccc1)c1ccc(O)cc1O,inactive
16,OCC(O)CC(F)(F)C(F)(F)C(F)(F)C(F)(F)F (stereo not given),inactive
17,CCCCCCCCCCCCC[N+](C)(C)Cc1ccccc1,inactive
18,Nc1cccnc1N,inactive
19,O=c1[nH]cccc1O,inactive
20,O=C1c2ccccc2C(=O)c2c(Cl)cccc21,inactive

row,SMILES,outcome
1,O=S(=O)(O)c1ccc(Cl)cc1,inactive
2,CCC(=O)OC(C)c1ccccc1 (stereo not given),inactive
3,Oc1ccc2c(c1)CCC2,inactive
4,CCc1cc(Cc2cc(CC)c(N)c(CC)c2)cc(CC)c1N,inactive
5,COCCC(=O)OC,inactive
6,CC(C)OC=O,inactive
7,Cc1ccc(O)c(-n2nc3ccccc3n2)c1,inactive
8,CCCCCCCC/C=C\CCCCCCCC(=O)N(C)CC(=O)O,inactive
9,CN1CN(C)CN(C)C1,inactive
10,CC(C)(C)C(=O)C1C(=O)c2ccccc2C1=O,inactive
11,CC(=O)CCC(C)C,inactive
12,CC(C)C(=O)OCc1ccccc1,inactive
13,O=C=NCc1cccc(CN=C=O)c1,inactive
14,CO[Si](CCCOCC1CO1)(OC)OC (stereo not given),inactive
15,OC(O)C(F)(F)C(F)(F)F,inactive
16,C=CC(=O)OCC(F)(F)C(F)(F)C(F)(F)COC(=O)C=C,inactive
17,Cc1cccc(C)n1,inactive
18,O=C(O)C(F)(F)OC(F)(F)C(F)(F)OC(F)(F)C(F)(F)OC(F)(F)F,inactive
19,OCC(F)(F)C(F)(F)C(F)(F)C(F)(F)C(F)(F)C(F)(F)CO,inactive
20,CCN(CCO)S(=O)(=O)C(F)(F)C(F)(F)C(F)(F)C(F)(F)C(F)(F)C(F)(F)C(F)(F)C(F)(F)F,inactive
